Where “and” joins values, the source holds several entries; their conditions need not be identical. Equal entries are not always repeated. Results filed as inconclusive are left out. Calls of active or inactive are those of the source. Unless noted, the call rests on the fitted dose curve.
What was measured:
Aromatase (Homo sapiens) = Aromatase (Homo sapiens) (UniProt P11511); assay: qHTS assay to identify aromatase inhibitors (AID 743083; active means well fitted curve in the direction sought with a large enough effect in the repeat runs; an effect the other way counts as inactive or inconclusive; further: nearly all actives have a fitted effect of over 55% in size; further: potency means the concentration at half of the fitted maximal effect)
[1] = molecular target: Aryl hydrocarbon receptor (Homo sapiens) (UniProt P35869); assay: qHTS assay to identify small molecule that activate the aryl hydrocarbon receptor (AhR) signaling pathway (AID 743085; active means well fitted curve in the direction sought with a large enough effect in the repeat runs; an effect the other way counts as inactive or inconclusive; further: nearly all actives have a fitted effect of over 15% in size; further: potency means the concentration at half of the fitted maximal effect;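 on activation: HG2L7.5c1 human HepG2 liver cells with stably integrated DRE-driven firefly reporter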)
How it was run: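 A multiplexed format paired cell viability (CellTiter-Fluor fluorescence) with AhR-dependent luciferase output (ONE-Glo luminescence) in the same wells of HepG2 DRE-luc cells after 24 h compound exposure at 37C.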

[2] = qHTS assay to identify small molecule antagonists of the retinoic acid receptor (RAR) signaling pathway (AID 1159552; active means well fitted curve in the direction sought with a large enough effect in the repeat runs; an effect the other way counts as inactive or inconclusive; further: nearly all actives have a fitted effect of over 50% in size; further: potency means the concentration at half of the fitted maximal effect)
How it was run: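 Antagonism of retinol-induced RARE reporter activity was measured in C3RL4 cells. Exposure to compounds and 1 uM final retinol lasted 6 hr at 37 C, with luminescence as endpoint.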

[3] = qHTS assay to identify small molecule agonists of H2AX (AID 1224845; active means well fitted activation curve with a large enough effect in the signal ratio in the repeat runs, not every such curve was filed as active; the % refers to the signal ratio; further: potency means the concentration at half of the fitted maximal effect)
How it was run: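 Wild-type CHO-K1 cells plated overnight, then exposed 3 hr at 37C to compounds at 15 concentrations (0.76% DMSO). Lysed, then HTRF anti-pH2AX(S139)-cryptate/anti-H2AX-d2 detection after 24 hr at room temperature; emissions 665 and 620 nm.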

[4] = qHTS assay to identify small molecule agonists of the estrogen related receptor (ERR) signaling pathway from Tox21 library (AID 1224849); conditions: ERR reporter cell line, ONE-Glo luciferase, 18 h; at 92.4 µM (top of the series) unless noted; further: nearly all actives have a fitted effect of over 15% in size
How it was run: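 Quantitative HTS in agonist format: NTP ERR cell line, compounds transferred in DMSO after 6 h plating, 18 h incubation at 37 C, ONE-Glo luminescence endpoint.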

[5] = A CellTox Green Cytotoxicity Assay to monitor cytotoxicity in HepG2 cells - 0 hour (AID 1224882; active means well fitted curve in the direction sought with a large enough effect in the repeat runs; an effect the other way counts as inactive or inconclusive; further: nearly all actives have a fitted effect of over 35% in size)
How it was run: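 First, HepG2 cells (600/well) mixed with reagent were plated; second, after 5 h at 37 C they received compounds via pintool; third, fluorescence was measured at 0 h through 40 h at 8 h intervals.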

[6] = qHTS assay to identify small molecule HDAC inhibitors (AID 1259364; active means well fitted curve in the direction sought with a large enough effect in the repeat runs; an effect the other way counts as inactive or inconclusive;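 further: wild-type HCT-116 cells with endogenous class I/II HDAC activity; top concentration of the series differs between compounds; nearly all actives have a fitted effect of over 45% in size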)
How it was run: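 Quantitative high-throughput format: overnight-seeded HCT-116 cells got compounds for 2 hr at 37C; HDAC-Glo I/II reagent added, 30 min RT, luminescence measured.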

[7] = qHTS assay to identify small molecule agonists of the sonic hedgehog signaling (Shh) pathway (AID 1259368);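 further: NIH/3T3-derived 3T3Gli1-Luc cells carrying a stable Gli1-driven firefly luciferase reporter; nearly all actives have a fitted effect of over 15% in size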
How it was run: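 Quantitative high-throughput format using a Gli1-driven firefly luciferase reporter line derived from NIH/3T3 cells. After a 24 hr compound treatment at 37 C and 5% CO2, luminescence reported Gli1 response element activity.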

[8] = Caspase-3/7 induction in HepG2 cells by small molecules, qHTS assay (AID 1346978; active means well fitted curve in the direction sought with a large enough effect in the repeat runs; an effect the other way counts as inactive or inconclusive; further: nearly all actives have a fitted effect of over 15% in size)
How it was run: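 Wild-type HepG2 cells (2,000/well) were settled 5 h at 37 C, 5% CO2, then exposed to compounds in DMSO for 17 h. Caspase-3/7 activity was read by luminescence 30 min after adding Caspase-Glo 3/7 reagent at room temperature.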

[9] = Caspase-3/7 induction in CHO-K1 cells by small molecules, qHTS assay (AID 1346980; active means well fitted curve in the direction sought with a large enough effect in the repeat runs; an effect the other way counts as inactive or inconclusive; further: nearly all actives have a fitted effect of over 15% in size)
How it was run: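 Wild-type cells were seeded at 1,500 per well and settled 5 hr at 37 C, 5% CO2, then exposed to DMSO-dissolved compounds for 17 hr. Caspase-Glo 3/7 reagent was added, and luminescence was read after 30min at room temperature.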

[10] = molecular target: Acetylcholinesterase (Homo sapiens) (UniProt P22303); assay: Acetylcholinesterase (AChE) small molecule antagonists: colormetric cell-based qHTS assay (AID 1347395); further: nearly all actives have a fitted effect of over 30% in size; further: potency means the concentration at half of the fitted maximal effect
How it was run: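 Homogeneous whole-cell format. SH-SY5Y cells seeded overnight, dosed with compound (30 min, 37 C, 5% CO2), then given DTNB/acetylthiocholine cocktail for 90 min at 37 C; colorimetric signal.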

[11] = molecular target: Acetylcholinesterase (Homo sapiens) (UniProt P22303); assay: Acetylcholinesterase (AChE) small molecule antagonists: enzyme-based qHTS assay with human liver microsomes (AID 1347399); conditions: Potency: qHTS inhibition; outcome: qHTS inhibition; further: nearly all actives have a fitted effect of over 60% in size; further: potency means the concentration at half of the fitted maximal effect
How it was run: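 Recombinant human AChE (50 mU/mL in the enzyme mix) and human liver microsomes (0.25 mg/mL final) were preincubated with compound and NADPH (0.25 mg/mL final) for 30 min at 37 C. Acetylthiocholine/DTNB was then added; thiocholine was read colorimetrically after 10 min at room temperature.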

[12] = molecular target: Acetylcholinesterase (Homo sapiens) (UniProt P22303); assay: Acetylcholinesterase (AChE) small molecule antagonists: enzyme-based qHTS assay (AID 1347397); conditions: Potency: AChE enzyme activity inhibition; outcome: AChE enzyme activity inhibition; further: nearly all actives have a fitted effect of over 55% in size; further: potency means the concentration at half of the fitted maximal effect
How it was run: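 Tox21 library chemicals are tested in qHTS format against recombinant human AChE. The enzyme, dispensed at 50 mU/mL, sits with compound for 30 min at room temperature. A DTNB–acetylthiocholine cocktail follows, and colour is read after 10 min.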

[13] = molecular target: Acetylcholinesterase (Homo sapiens) (UniProt P22303); assay: Acetylcholinesterase (AChE) small molecule antagonists: fluorescence cell-based qHTS assay (AID 1347398); conditions: Potency: AChE activity; outcome: AChE activity; further: nearly all actives have a fitted effect of over 50% in size; further: potency means the concentration at half of the fitted maximal effect
How it was run: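 Cellular AChE inhibition: SH-SY5Y cells treated with test chemical for 30 min at 37 C, then acetylthiocholine hydrolysis followed over 40 min at room temperature via thiocholine-reactive Thiolite Green fluorescence (490/520 nm).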

[14] = qHTS assay to identify small molecule antagonists of the estrogen related receptor (ERR) signaling pathway - cell viability counter screen (AID 1224818; active means well fitted curve in the direction sought with a large enough effect in the repeat runs; an effect the other way counts as inactive or inconclusive;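 further: viability measured after 17.5 h of compound exposure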)
How it was run: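 Quantitative high-throughput viability counter screen in ERR cells. Compounds (DMSO) incubated 17.5 h at 37 C; read-out was CellTiter-Fluor fluorescence.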

[15] = qHTS assay to identify small molecule antagonists of the estrogen related receptor (ERR) signaling pathway (AID 1224819; active means well fitted curve in the direction sought with a large enough effect in the repeat runs; an effect the other way counts as inactive or inconclusive;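 further: luminescence from an ERR-driven luciferase reporter measured with One-Glo reagent; nearly all actives have a fitted effect of over 50% in size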)
How it was run: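 ERR reporter cell line (NTP) plated at 2,000 cells/well, settled 6 h at 37C/5% CO2, then exposed to LOPAC compounds for 18 h at 37C. One-Glo luciferase luminescence read after 30 min at room temperature.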

[16] = qHTS assay to identify small molecule agonists of the estrogen related receptor (ERR) signaling pathway (AID 1224820; active means well fitted curve in the direction sought with a large enough effect in the repeat runs; an effect the other way counts as inactive or inconclusive)
How it was run: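 An ERR cell line provided by NTP was seeded at 2,000 cells per well and allowed to settle for 6 h before compounds in DMSO were added. After 18 h at 37 C, luciferase activity was measured by One-Glo luminescence.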

[17] = qHTS assay to identify small molecule antagonists of the estrogen related receptor signaling pathway with the pleiotropic PPARgamma coactivator (PGC) cell viability counter screen (AID 1224822; active means well fitted curve in the direction sought with a large enough effect in the repeat runs; an effect the other way counts as inactive or inconclusive)
How it was run: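 Cytotoxicity in the PGC/ERR cell line is assessed with CellTiter-Fluor, read as fluorescence intensity 30 min after reagent addition, following 17.5 h compound treatment at 37 C.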

[18] = qHTS assay to identify small molecule agonists of the estrogen related receptor signaling pathway with the pleiotropic PPARgamma coactivator (PGC) (AID 1224823; active means well fitted curve in the direction sought with a large enough effect in the repeat runs; an effect the other way counts as inactive or inconclusive)
How it was run: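 Compounds dissolved in DMSO are added by pin tool to PGC/ERR cells that have settled for 6 h, and incubation continues 18 h at 37 C. Reporter output is measured as One-Glo luminescence.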
On the % scale 0 is the no-effect control and ±100 the full control effect.

Chain of Aryl hydrocarbon receptor (Homo sapiens) (P35869 whole entry, looked up): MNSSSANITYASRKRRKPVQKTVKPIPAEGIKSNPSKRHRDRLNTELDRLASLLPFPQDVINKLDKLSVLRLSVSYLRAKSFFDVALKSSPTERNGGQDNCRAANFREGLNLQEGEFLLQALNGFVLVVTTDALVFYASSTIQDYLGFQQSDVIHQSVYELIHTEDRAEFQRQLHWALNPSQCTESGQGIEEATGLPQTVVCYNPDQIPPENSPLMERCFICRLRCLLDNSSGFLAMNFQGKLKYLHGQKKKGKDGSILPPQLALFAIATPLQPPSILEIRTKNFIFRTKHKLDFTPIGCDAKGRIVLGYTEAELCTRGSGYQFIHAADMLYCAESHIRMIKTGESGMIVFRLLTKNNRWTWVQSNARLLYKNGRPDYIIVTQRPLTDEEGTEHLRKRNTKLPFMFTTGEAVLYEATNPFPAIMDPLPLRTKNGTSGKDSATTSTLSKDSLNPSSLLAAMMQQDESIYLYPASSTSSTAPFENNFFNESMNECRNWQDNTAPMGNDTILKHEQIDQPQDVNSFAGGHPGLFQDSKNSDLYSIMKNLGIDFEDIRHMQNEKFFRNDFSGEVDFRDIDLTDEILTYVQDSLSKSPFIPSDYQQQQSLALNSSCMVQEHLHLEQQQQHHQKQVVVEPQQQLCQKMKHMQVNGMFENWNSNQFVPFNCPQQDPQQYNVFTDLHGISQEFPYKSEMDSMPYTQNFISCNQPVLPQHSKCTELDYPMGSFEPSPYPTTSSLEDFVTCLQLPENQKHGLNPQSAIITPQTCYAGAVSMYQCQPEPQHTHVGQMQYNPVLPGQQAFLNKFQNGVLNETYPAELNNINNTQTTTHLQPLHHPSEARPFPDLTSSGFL
Chain of Acetylcholinesterase (Homo sapiens) (P22303 whole entry, looked up): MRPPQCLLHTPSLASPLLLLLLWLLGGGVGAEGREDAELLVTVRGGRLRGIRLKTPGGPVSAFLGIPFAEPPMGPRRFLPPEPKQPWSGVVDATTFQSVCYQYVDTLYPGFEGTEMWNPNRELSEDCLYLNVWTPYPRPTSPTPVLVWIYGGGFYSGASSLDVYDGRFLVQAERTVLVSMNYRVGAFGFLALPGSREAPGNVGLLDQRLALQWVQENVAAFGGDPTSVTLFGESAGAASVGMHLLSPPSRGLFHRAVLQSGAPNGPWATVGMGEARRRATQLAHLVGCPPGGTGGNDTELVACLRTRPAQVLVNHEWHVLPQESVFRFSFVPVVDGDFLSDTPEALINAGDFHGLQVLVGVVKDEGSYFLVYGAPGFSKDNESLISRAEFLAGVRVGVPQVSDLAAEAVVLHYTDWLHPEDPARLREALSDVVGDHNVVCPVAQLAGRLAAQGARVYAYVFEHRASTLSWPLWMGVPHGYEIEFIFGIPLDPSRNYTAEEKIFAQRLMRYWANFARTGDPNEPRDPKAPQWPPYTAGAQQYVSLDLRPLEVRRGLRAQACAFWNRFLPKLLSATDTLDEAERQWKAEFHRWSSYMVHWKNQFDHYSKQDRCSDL
Chain of Aromatase (Homo sapiens) (P11511 whole entry, looked up): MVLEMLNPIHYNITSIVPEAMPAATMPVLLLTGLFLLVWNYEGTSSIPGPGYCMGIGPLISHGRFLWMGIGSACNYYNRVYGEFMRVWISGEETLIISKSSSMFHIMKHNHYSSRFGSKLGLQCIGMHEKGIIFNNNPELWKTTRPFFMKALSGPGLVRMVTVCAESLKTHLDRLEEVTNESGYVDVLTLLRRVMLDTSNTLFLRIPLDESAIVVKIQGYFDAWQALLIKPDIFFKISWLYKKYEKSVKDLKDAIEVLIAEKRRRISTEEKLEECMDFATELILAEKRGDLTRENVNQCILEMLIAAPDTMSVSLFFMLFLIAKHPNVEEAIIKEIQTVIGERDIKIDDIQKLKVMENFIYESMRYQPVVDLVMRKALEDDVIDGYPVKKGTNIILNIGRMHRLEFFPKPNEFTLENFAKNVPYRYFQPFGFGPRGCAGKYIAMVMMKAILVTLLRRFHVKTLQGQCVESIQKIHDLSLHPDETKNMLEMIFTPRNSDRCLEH

Cc1ccc(N(SC(F)(Cl)Cl)S(=O)(=O)N(C)C)cc1
inactive: Potency [1] | Potency [3] | activity change, positive = activation [4] -74.2% | Potency [5] | outcome [6] | outcome [7] | Potency [8] | outcome [9] | Potency [10]
active: Potency (Aromatase (Homo sapiens)) 3.86 µM | Potency [2] 13.7 µM | Potency [11] 71 µM

CC1COC(Cn2cncn2)(c2ccc(Oc3ccc(Cl)cc3)cc2Cl)O1 (stereo not drawn)
active: Potency (Aromatase (Homo sapiens)) 30.6 µM
inactive: Potency [1] | Potency [2] | activity change, positive = activation [4] -64.8% | Potency [5] | outcome [6] | outcome [7] | Potency [8] | outcome [9] | Potency [10] | Potency [12] | Potency [13] | Potency [11]

COc1cc(OC)c(OC)cc1C=O
inactive: Potency [14] | Potency [15] | Potency [16] | Potency [17] | Potency [18] | activity change, positive = activation [4] -39.3% | Potency [5] | outcome [6] | outcome [7] | Potency [8] | outcome [9] | Potency [10] | Potency [12] | Potency [13] | Potency [11]
active: Potency (Aromatase (Homo sapiens)) 44.4 µM

Cc1nnc2n1-c1sc(CCc3ccc(CC(C)C)cc3)cc1C(c1ccccc1Cl)=NC2C (stereo not drawn)
inactive: Potency [1] | activity change, positive = activation [4] -59.4% [at 42.5 µM] | Potency [5] | outcome [6] | outcome [7] | outcome [9] | Potency [10] | Potency [12] | Potency [13] | Potency [11]
active: Potency [2] 33.5 µM

Brc1cc(Br)cc(Br)c1
inactive: Potency [3] | activity change, positive = activation [4] -1.12% | Potency [8] | Potency [10] | Potency [12] | Potency [13] | Potency [11]

OC(Cc1ccccc1Cl)(Cn1[nH]cnc1=S)C1(Cl)CC1 (stereo not drawn)
inactive: Potency [2] | Potency [3] | Potency [5] | outcome [6] | outcome [7] | Potency [8] | outcome [9] | Potency [10] | Potency [12] | Potency [13] | Potency [11]

ClC1=C(Cl)C(Cl)(Cl)C(Cl)=C1Cl
inactive: Potency [2] | Potency [8] | Potency [10] | Potency [13] | Potency [11]

CCOC(=O)C(O)(c1ccc(Cl)cc1)c1ccc(Cl)cc1
active: Potency (Aromatase (Homo sapiens)) 4.37 µM and 30.6 µM | Potency [1] 24.6 µM | Potency [2] 30.9 µM and 30.6 µM | Potency [3] 90.7 µM and 89.8 µM
inactive: Potency [5] | outcome [6] | outcome [7] | Potency [10] | Potency [12] | Potency [13] | Potency [11]

CNC(=O)Oc1cc(C)c(SC)c(C)c1
active: Potency [3] 63.5 µM | Potency [10] 3.17 µM | Potency [12] 3.56 µM | Potency [13] 1.59 µM | Potency [11] 22.4 µM
inactive: Potency [5] | outcome [6] | outcome [7] | Potency [8] | outcome [9]

CCCCC(CC)COC(=O)CCCCC(=O)OCC(CC)CCCC (stereo not drawn)
inactive: Potency (Aromatase (Homo sapiens)) | Potency [2] | Potency [8] | Potency [10] | Potency [12] | Potency [13] | Potency [11]
